Activity calls are given as the source filed them. The calls were made as follows: active = hit-call score of the fitted dose curve at least 0.9, where 1 is the maximum; inactive = score below 0.9.

human Src Tyrosine Kinase, SRC (gene 6714), sequence (P12931 whole entry, looked up): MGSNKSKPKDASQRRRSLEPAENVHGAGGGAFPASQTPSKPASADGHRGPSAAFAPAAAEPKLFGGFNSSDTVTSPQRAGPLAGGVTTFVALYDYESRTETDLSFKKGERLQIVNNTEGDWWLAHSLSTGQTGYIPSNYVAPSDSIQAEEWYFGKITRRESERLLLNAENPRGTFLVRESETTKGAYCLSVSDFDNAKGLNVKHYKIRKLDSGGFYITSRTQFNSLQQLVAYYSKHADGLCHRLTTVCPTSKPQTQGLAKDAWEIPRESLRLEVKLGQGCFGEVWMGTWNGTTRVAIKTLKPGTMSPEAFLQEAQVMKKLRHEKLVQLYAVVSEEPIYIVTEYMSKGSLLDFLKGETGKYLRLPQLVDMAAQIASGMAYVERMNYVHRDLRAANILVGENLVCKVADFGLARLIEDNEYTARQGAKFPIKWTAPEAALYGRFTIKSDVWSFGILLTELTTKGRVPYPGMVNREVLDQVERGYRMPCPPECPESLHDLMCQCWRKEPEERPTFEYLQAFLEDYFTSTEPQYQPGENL

The target in this assay is human Src Tyrosine Kinase, SRC (gene 6714) (UniProt P12931). As to the kind of experiment: ERF_FR_ENZ_hSRC: Eurofins (ERF) Enzymatic Radiometric [Km ATP] KinaseProfiler LeadHunter Assay for human Src Tyrosine Kinase. The procedure:
ERF_FR_ENZ_hSRC is a biochemical, single-readout assay that uses extracted gene-proteins in a cell-free assay. Measurements were taken 0.16 hour after chemical dosing in a 96-well plate. See Src Human TK Kinase Enzymatic LANCE Assay [Km ATP], Cerep.ERF_FR_ENZ_hSRC is an assay component calculated from the ERF_FR_ENZ_hSRC assay. It is designed to measure enzyme activity using a type of enzyme reporter as detected by fluorescence intensity with LANCE technology.Data from the assay component ERF_FR_ENZ_hSRC was analyzed at the assay endpoint, ERF_FR_ENZ_hSRC, in the positive analysis fitting direction relative to DMSO as the negative control and baseline of activity. Using a type of enzyme reporter, loss-of-signal activity can be used to understand changes in enzymatic activity as they relate to gene SRC. To generalize the intended target to other relatable targets, this assay endpoint is annotated to the kinase intended target family, where the subfamily is non-receptor tyrosine kinase.
c-Src (h) is incubated with 8 mM MOPS pH 7.0, 0.2 mM EDTA, 250 uM […] (Cdc2 peptide), 10 mM MgAcetate and [gamma-33P]-ATP (specific activity and concentration as required). The reaction is initiated by the addition of the Mg/ATP mix. After incubation for 40 minutes at room temperature, the reaction is stopped by the addition of phosphoric acid to a concentration of 0.5%. […]
`O=C(/C=C/c1ccc(O)cc1)CC(=O)/C=C/c1ccc(O)cc1`: the call was inactive.

The record behind these values is PubChem BioAssay AID2284108 (EPA ToxCast).
